These results are taken from PubChem BioAssay (NCATS).

Assay [1] is described as follows: Quantitative High-Throughput drug screen in 47 multiple myeloma cell lines against the NCATS MIPE library collection: INA6_PLB cell viability assay (AID 1918965; also: nearly all actives have a fitted effect of over 55% in size). Put shortly: (§1)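 Inhibition of cell viability is measured here. Each line was plated at 500 cells per well, treated with MIPE 4.0 drugs, kept 48 hours at 37C, then assayed for ATP content by CellTiter-Glo luminescence.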

A short description of assay [2]: Quantitative High-Throughput drug screen in 47 multiple myeloma cell lines against the NCATS MIPE library collection: JJN3_DSMZ cell viability assay (AID 1918966; also: nearly all actives have a fitted effect of over 50% in size). Put shortly: (§2)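 We plated 500 myeloma cells per well, pinned in MIPE 4.0 compounds, and incubated for 48 hours at 37C. ATP was then quantified with CellTiter-Glo, with DMSO and media-only wells defining 100% and 0%.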

The nature of assay [3]: Quantitative High-Throughput drug screen in 47 multiple myeloma cell lines against the NCATS MIPE library collection: H1112_PLB cell viability assay (AID 1918967; also: nearly all actives have a fitted effect of over 30% in size). In outline:
as §2

Assay [4] is described as follows: Quantitative High-Throughput drug screen in 47 multiple myeloma cell lines against the NCATS MIPE library collection: Karpas25_ECACC cell viability assay (AID 1918968; also: nearly all actives have a fitted effect of over 35% in size). In outline:
as §2

Assay [5] can be described thus: Quantitative High-Throughput drug screen in 47 multiple myeloma cell lines against the NCATS MIPE library collection: KMS12BM_JCRB cell viability assay (AID 1918971). Also: nearly all actives have a fitted effect of over 35% in size. In outline: (§3)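 qHTS of the MIPE 4.0 collection: 500 myeloma cells/well, 48 h drug exposure at 37C in 5% CO2, then CellTiter-Glo for 5 min at room temperature before luminescence reading.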
Assay [6] is described as follows: Quantitative High-Throughput drug screen in 47 multiple myeloma cell lines against the NCATS MIPE library collection: KMS12PE_JCRB cell viability assay (AID 1918972). Also: nearly all actives have a fitted effect of over 30% in size. Put shortly:
as §1

The nature of assay [7]: Quantitative High-Throughput drug screen in 47 multiple myeloma cell lines against the NCATS MIPE library collection: KMS26_JCRB cell viability assay (AID 1918975). Also: nearly all actives have a fitted effect of over 45% in size. In outline:
as §3

The nature of assay [8]: Quantitative High-Throughput drug screen in 47 multiple myeloma cell lines against the NCATS MIPE library collection: MMM1_PLB cell viability assay (AID 1918976). Also: nearly all actives have a fitted effect of over 35% in size. In outline:
(§4)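 ATP-based luminescence (CellTiter-Glo, 5 min RT incubation) quantified surviving cells following two days' treatment with MIPE 4.0 agents at 37 °C, 5% CO2.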

A short description of assay [9]: Quantitative High-Throughput drug screen in 47 multiple myeloma cell lines against the NCATS MIPE library collection: MOLP8_DSMZ cell viability assay (AID 1918977). Also: nearly all actives have a fitted effect of over 45% in size. In outline: as §4
Assay [10] in a line: Quantitative High-Throughput drug screen in 47 multiple myeloma cell lines against the NCATS MIPE library collection: NCIH929_DSMZ cell viability assay (AID 1918978). Also: nearly all actives have a fitted effect of over 35% in size. Put shortly: as §4
Assay [11] is described as follows: Quantitative High-Throughput drug screen in 47 multiple myeloma cell lines against the NCATS MIPE library collection: OCIMY1_PLB cell viability assay (AID 1918979). Also: nearly all actives have a fitted effect of over 35% in size. In outline: as §4
The nature of assay [12]: Quantitative High-Throughput drug screen in 47 multiple myeloma cell lines against the NCATS MIPE library collection: MM1S_ATCC cell viability assay (AID 1918980). Also: nearly all actives have a fitted effect of over 45% in size. In outline:
as §4

The nature of assay [13]: Quantitative High-Throughput drug screen in 47 multiple myeloma cell lines against the NCATS MIPE library collection: MM1R_ATCC cell viability assay (AID 1918981). Also: nearly all actives have a fitted effect of over 35% in size. Put shortly:
as §4

Assay [14] in a line: Quantitative High-Throughput drug screen in 47 multiple myeloma cell lines against the NCATS MIPE library collection: LP1_DSMZ cell viability assay (AID 1918982). Also: nearly all actives have a fitted effect of over 35% in size. Put shortly:
as §4

Assay [15] is described as follows: Quantitative High-Throughput drug screen in 47 multiple myeloma cell lines against the NCATS MIPE library collection: KMS28PE_JCRB cell viability assay (AID 1918983). Also: nearly all actives have a fitted effect of over 35% in size. In outline:
as §4

A short description of assay [16]: Quantitative High-Throughput drug screen in 47 multiple myeloma cell lines against the NCATS MIPE library collection: KMS34_JCRB cell viability assay (AID 1918985). Also: nearly all actives have a fitted effect of over 40% in size. Put shortly:
as §4

The nature of assay [17]: Quantitative High-Throughput drug screen in 47 multiple myeloma cell lines against the NCATS MIPE library collection: KMS20_JCRB cell viability assay (AID 1918973). Also: nearly all actives have a fitted effect of over 45% in size. Put shortly:
as §2

A short description of assay [18]: Quantitative High-Throughput drug screen in 47 multiple myeloma cell lines against the NCATS MIPE library collection: KMS27_JCRB cell viability assay (AID 1918970). Also: nearly all actives have a fitted effect of over 30% in size. In outline:
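KMS27_JCRB myeloma cells, 500 per well, exposed 48 h at 37 C, 5% CO2 to MIPE 4.0 compounds. Viability from ATP by CellTiter-Glo luminescence, normalized to DMSO (100%) and medium-only (0%) wells.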

A short description of assay [19]: Quantitative High-Throughput drug screen in 47 multiple myeloma cell lines against the NCATS MIPE library collection: KMS21BM_JCRB cell viability assay (AID 1918974). Particulars: ATP luminescence, 48 h; viability: at 45.8 µM (top of the series) unless noted. In outline:
as §2

A short description of assay [20]: Quantitative High-Throughput drug screen in 47 multiple myeloma cell lines against the NCATS MIPE library collection: L363_DSMZ cell viability assay (AID 1918984). Also: nearly all actives have a fitted effect of over 40% in size. In outline:
as §4

Results filed as inconclusive are left out. Activity calls are given as the source filed them. Calls follow the shape of the dose curve; as a rule, active = well fitted curve in the direction sought with a large enough effect; inconclusive = small, poorly fitted or top-dose-only effect, or another doubt; inactive = no such curve, though single readings can be large; an effect the other way counts as inactive or inconclusive.
Potency is read from the fitted curve at half-maximal effect.

`O=Nc1c(-c2c(O)[nH]c3cc(Br)ccc23)[nH]c2ccccc12`: the Potency was 0.526 µM (active) in assay [1]; 18.7 µM (active) in assay [2]; 10.5 µM (active) in assay [3]; 5.26 µM (active) in assay [4]; 16.6 µM (active) in assay [5]; 1.18 µM (active) in assay [6]. The Potency in [7] is 18.7 µM (active); in [8] it was 20.9 µM (active); in assay [9] it was 16.6 µM (active); in assay [10], 2.64 µM (active); in assay [11], 26.4 µM (active); in assay [12], 11.8 µM (active). Further, the Potency was 16.6 µM (active) in [13], 13.2 µM (active) in [14], 23.5 µM (active) in assay [15] and 3.32 µM (active) in [16].

Take `Nc1nc(N)c(N=O)c(OCC2CCCCC2)n1`: the Potency was 5.26 µM (active) in assay [1]; 16.6 µM (active) in [2]; 5.9 µM (active) in assay [4]; 13.2 µM (active) in assay [5]; 4.69 µM (active) in assay [6]; 4.69 µM (active) in assay [17]. The Potency is 13.2 µM (active) in assay [7]; 5.26 µM (active) in assay [9]; 5.26 µM (active) in assay [10]; 13.2 µM (active) in assay [12]; 14.8 µM (active) in [13]; 14.8 µM (active) in [15]. Moreover, in assay [16], the Potency was 11.8 µM (active).

Consider `O=C(c1ccccc1)c1ccc2n1CCC2C(=O)O` (stereo not drawn), for which the Potency in assay [1] is 10.5 µM (active); in assay [3], 13.2 µM (active); in assay [4] it was 2.96 µM (active); in [17], 8.33 µM (active); in [7], 1.48 µM (active); in [8], 0.743 µM (active). Further, the Potency in assay [10] is 5.26 µM (active); in [12], 1.05 µM (active); in assay [13], 2.09 µM (active). Also, the Potency entry in assay [18], in assay [5], in assay [6], in assay [19], in assay [9] and in assay [11] was “inactive” in each case. The Potency result in [14], in assay [15] and in [16] was “inactive” throughout.

For the compound `Cc1ccc(NC(=O)c2ccc(CN3CCN(C)CC3)cc2)cc1Nc1nccc(-c2cccnc2)n1`, the Potency in assay [1] was 16.6 µM (active); in assay [4], 23.5 µM (active). Besides, the Potency result in [3], in assay [9], in assay [11], in [13] and in assay [15] was “inactive” each time.

For the compound `CCCCc1ccc2nc(NC(=O)OC)[nH]c2c1`, the Potency is 0.001 µM (active) in [1]; 4.69 µM (active) in assay [2]; 0.0235 µM (active) in assay [4]; 0.0093 µM (active) in assay [5]; 0.0047 µM (active) in assay [6]; 1.48 µM (active) in [7]. The Potency is 3.32 µM (active) in assay [8]; 0.935 µM (active) in assay [10]; 0.059 µM (active) in assay [13]; 0.0187 µM (active) in assay [14]; 0.0148 µM (active) in [15]; 0.0148 µM (active) in [16].

Consider `Cc1cccc(C#Cc2ccccc2)n1`, for which the values for the Potency in assay [1], in assay [5] and in assay [10] were 13.2 µM (active), 18.7 µM (active) and 20.9 µM (active), respectively. Also, the Potency entry in assay [3], in assay [4], in assay [18], in assay [6], in [11] and in assay [14] was “inactive” throughout. Besides, the Potency result in assay [15] was “inactive”.

`CCCCCCCCCCCCCCCCCCCCCCO`: the Potency result in assay [1], in [2], in assay [3], in [4], in [6] and in [9] was “inactive” in each case. In addition, the Potency result in assay [11], in [13], in [15], in assay [20] and in [16] was “inactive” each time.

With `Cc1cc(=O)c2c(O)c3c(O)cc(=O)c4c3c3c(cc(O)c1c23)C(C)(C)C=4O`, the Potency was 0.418 µM (active) in [1]; 0.59 µM (active) in assay [3]; 0.264 µM (active) in assay [4]; 4.69 µM (active) in assay [5]; 0.0187 µM (active) in [17]; 4.18 µM (active) in assay [19]. Besides, the Potency is 6.62 µM (active) in assay [7]; 0.372 µM (active) in [8]; 2.64 µM (active) in assay [9]; 0.296 µM (active) in [10]; 4.18 µM (active) in [13]; 5.9 µM (active) in [14]. For the same compound, the results for the Potency in assay [15] and in assay [16] were 6.62 µM (active) and 13.2 µM (active), respectively.

Regarding `COc1cc(C(C)=O)ccc1OCCCN1CCC(c2noc3cc(F)ccc23)CC1`, the Potency was 14.8 µM (active) in [1]; 1.87 µM (active) in [4]; 20.9 µM (active) in assay [6]; 16.6 µM (active) in assay [17]; 0.0074 µM (active) in assay [7]; 18.7 µM (active) in [8]. The Potency in assay [10] was 18.7 µM (active); in [13] it was 16.6 µM (active). Further, the Potency result in assay [3], in assay [9], in [11] and in assay [15] was “inactive” in each case.

With `Cc1nc2n(c(=O)c1CCN1CCC(c3noc4cc(F)ccc34)CC1)CCCC2`, the Potency result in assay [1], in [3], in [4], in [5], in assay [6] and in [17] was “inactive” throughout. Besides, the Potency entry in assay [9], in assay [10], in [11], in assay [12], in [13] and in assay [14] was “inactive” in each case. In addition, the Potency result in assay [15] and in assay [16] was “inactive” each time.

Take `O=C(O)c1cccc(-c2noc(-c3ccccc3F)n2)c1`: the Potency was 23.5 µM (active) in assay [1]; 16.6 µM (active) in [5]; 2.35 µM (active) in assay [8]; 20.9 µM (active) in [12]; 14.8 µM (active) in assay [15]. Further, the Potency entry in assay [3], in assay [10], in [11], in assay [14] and in assay [16] was “inactive” each time. For the same compound, the viability (commonly a read-out of living cells in per cent, often relative to untreated cells) in assay [19] was 121% (active).

Turning to `O=C(NCC1CCCCN1)c1cc(OCC(F)(F)F)ccc1OCC(F)(F)F` (stereo not drawn), the Potency was 13.2 µM (active) in [1]; 8.33 µM (active) in assay [3]; 9.35 µM (active) in assay [4]; 0.526 µM (active) in [18]; 2.09 µM (active) in [6]; 7.43 µM (active) in [17]. Further, the values for the Potency in [10], in assay [12] and in [20] were 9.35 µM (active), 8.33 µM (active) and 0.743 µM (active), respectively. Moreover, the Potency result in [2] is “inactive”.

Regarding `CN(c1nccc(=O)[nH]1)C1CCN(c2nc3ccccc3n2Cc2ccc(F)cc2)CC1`, the Potency in assay [1] is 23.5 µM (active); in assay [3] it was 23.5 µM (active); in assay [4], 11.8 µM (active); in assay [17], 6.62 µM (active); in assay [10], 13.2 µM (active); in assay [12], 11.8 µM (active). Also, the Potency entry in assay [6], in assay [9], in assay [11], in [14], in [15] and in [20] was “inactive” in each case. In addition, in assay [16], the Potency result is “inactive”.

For the compound `CS(=O)(=O)OCCCCOS(C)(=O)=O`, the Potency entry in assay [1], in [3], in assay [4], in assay [6], in [10] and in assay [11] was “inactive” each time. Further, the Potency result in assay [12] and in [16] was “inactive” in each case. For the same compound, the Potency in assay [8] is 16.6 µM (active); in assay [13], 3.72 µM (active); in [15], 13.2 µM (active).

Regarding `Clc1ccc(C(Cn2ccnc2)OCc2c(Cl)cccc2Cl)c(Cl)c1` (stereo not drawn), the Potency was 29.6 µM (active) in assay [1]; 23.5 µM (active) in assay [2]; 26.4 µM (active) in assay [4]; 23.5 µM (active) in assay [5]; 14.8 µM (active) in [6]; 20.9 µM (active) in [19].
